These results are taken from PubChem BioAssay.

The structures appear in SMILES notation. For part of these data: Entries with a potency or affinity are not part of this list. The source made the active and inactive calls.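 Rule for the calls, unless noted: active = fitted half-maximal concentration within 10 nM to 100 µM, steepness 0.5 to 2, significant signal drop, low assay interference; inactive = the rest.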

Experiment [1] has as its target Cell division control protein 42 homolog (Homo sapiens) (UniProt P60953). As to the kind of experiment: activated mutant Cdc42 GTP-binding inhibitors, dose response, biochemical, multiplex bead flow cytometry, Bodipy-FL-GTP (AID 1333;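 active = fitted half-maximal concentration within the tested dose range, moderate curve steepness, a statistically real signal drop, and little compound fluorescence or tag-binding interference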).
Experiment [2] shares this target. The experiment can be described thus: wildtype Cdc42 GTP-binding inhibitors, dose response, biochemical, multiplex bead flow cytometry, Bodipy-FL-GTP (AID 1334;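 active = fitted half-maximal concentration within the tested range, moderate curve steepness, significant signal drop, and little compound fluorescence or bead-linkage interference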). To be noted: bead-based flow cytometry, Bodipy-FL-GTP binding to GST-Cdc42; at 100 µM (top of the series) unless noted. Background: A flow cytometer gives signals particle by particle.
Experiment [3] concerns the target GTPase HRas (Homo sapiens) (UniProt P01112). As to the kind of experiment: inhibitors of GTP binding to wildtype Ras, dose response, biochemical, multiplex bead flow cytometry (AID 1335). To be noted: bead-based flow cytometry, Bodipy-GTP binding to GST-Ras; at 100 µM (top of the series) unless noted.
For experiment [4], the system named is Ras-related protein Rab-7a (dog), GTP binding. The experiment can be described thus: Rab7 GTP binding inhibitors, potency, dose response, biochemical, wildtype, multiplex bead flow cytometry (AID 1336; call rule not given here).
The target in experiment [5] is Ras-related C3 botulinum toxin substrate 1 (Homo sapiens) (UniProt P63000). As to the kind of experiment: wildtype Rac1 GTP binding inhibitors, dose response, biochemical, multiplex bead flow cytometry (AID 1340;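 active = dose curve with midpoint inside tested range, moderate steepness, plateau gap beyond fit error, low compound glow and bead-link interference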). The note with it: GST-Rac1 beads, Bodipy-FL-GTP binding; at 100 µM (top of the series) unless noted.
Experiment [6] deals with GTPase HRas (Homo sapiens) (UniProt P01112). The experiment can be described thus: activated Ras mutant GTP binding inhibitors, dose response, biochemical, multiplex bead flow cytometry (AID 1341;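 active = dose-response curve with midpoint inside the tested range, moderate steepness, significant amplitude and little compound fluorescence or bead-attachment interference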;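 note: GST-tagged constitutively activated Ras mutant immobilized on beads and multiplexed with other GTPases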).
Sequence of GTPase HRas (Homo sapiens) (P01112 whole entry, looked up): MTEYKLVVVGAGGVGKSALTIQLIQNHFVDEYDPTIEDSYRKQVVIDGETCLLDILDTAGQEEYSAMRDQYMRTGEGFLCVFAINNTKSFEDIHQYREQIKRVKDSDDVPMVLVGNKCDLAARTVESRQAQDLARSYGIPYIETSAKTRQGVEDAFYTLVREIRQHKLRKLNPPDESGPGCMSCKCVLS

Sequence of Cell division control protein 42 homolog (Homo sapiens) (P60953 whole entry, looked up): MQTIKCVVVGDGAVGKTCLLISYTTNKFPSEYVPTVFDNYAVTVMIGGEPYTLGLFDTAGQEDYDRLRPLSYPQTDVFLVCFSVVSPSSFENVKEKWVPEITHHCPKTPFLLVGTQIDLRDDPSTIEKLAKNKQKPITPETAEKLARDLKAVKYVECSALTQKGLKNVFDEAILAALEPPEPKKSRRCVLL

For the compound `Cn1c(SCC(=O)Nc2cc(C(C)(C)C)nn2-c2ccccc2)nc2ccccc21`, the outcome in experiment [1], in experiment [4] and in experiment [6] was inactive. Moreover, in experiment [2], the fluorescence, percent of control (lower = inhibition) came out at 46.2%. The GTP binding, percent of control in experiment [3] was 64.7%. The same compound had a GTP binding signal, raw median fluorescence (lower = inhibition) (MCF (arbitrary fluorescence units)) in experiment [5] of 0.
For the compound `CCCOC(=O)c1c(NC(=O)CCC(=O)O)sc2c1CCCCC2`, the result in experiment [1], in experiment [4] and in experiment [6] was inactive. Also, the fluorescence, percent of control (lower = inhibition) in experiment [2] was 32.9%. Further, the GTP binding, percent of control in experiment [3] was 79%. The same compound showed a GTP binding signal, raw median fluorescence (lower = inhibition) (MCF (arbitrary fluorescence units)) in experiment [5] of 282.
On to `O=S(=O)(Cc1ccccc1)N1CCc2ccccc21`, for which the compound was called inactive in experiment [1], in experiment [4] and in experiment [6]. Moreover, in experiment [2], the fluorescence, percent of control (lower = inhibition) was 48.6%. Also, in experiment [3], the GTP binding, percent of control came out at 63.7%. In experiment [5], the GTP binding signal, raw median fluorescence (lower = inhibition) (MCF (arbitrary fluorescence units)) stood at 202.
In the case of `O=[N+]([O-])c1ccc2c(c1)c(-c1ccccc1)nc1nncn12`, the call in experiment [1], in experiment [4] and in experiment [6] was inactive. Also, the fluorescence, percent of control (lower = inhibition) in experiment [2] was found to be 31.3%. Moreover, in experiment [3], the GTP binding, percent of control is 72.1%. In addition, the GTP binding signal, raw median fluorescence (lower = inhibition) (MCF (arbitrary fluorescence units)) in experiment [5] was determined as 203.
Consider `Cc1ccccc1COc1cccc(C)c1C(=O)O`, for which the result in experiment [1], in experiment [4] and in experiment [6] was inactive. The fluorescence, percent of control (lower = inhibition) in experiment [2] came to 58%. This compound had a GTP binding, percent of control in experiment [3] of 200%. In experiment [5], this compound showed a GTP binding signal, raw median fluorescence (lower = inhibition) (MCF (arbitrary fluorescence units)) of 56.1.
Take `CCOc1ccc(-n2c(SCC(=O)NC(C)CC)nc3n[nH]c(C)c3c2=N)cc1` (stereo not given): the compound was classed as inactive in experiment [1], in experiment [4] and in experiment [6]. Besides, in experiment [2], the fluorescence, percent of control (lower = inhibition) amounted to 38.4%. The GTP binding, percent of control in experiment [3] was found to be 48.1%. In experiment [5], this compound returned a GTP binding signal, raw median fluorescence (lower = inhibition) (MCF (arbitrary fluorescence units)) of 0.
For `Nc1c(S(=O)(=O)c2ccccc2)c2nc3ccccc3nc2n1C1CC1`, the outcome in experiment [1], in experiment [4] and in experiment [6] was inactive. The fluorescence, percent of control (lower = inhibition) in experiment [2] amounted to 33.3%. In experiment [3], the GTP binding, percent of control came out at 80%. In experiment [5], the GTP binding signal, raw median fluorescence (lower = inhibition) (MCF (arbitrary fluorescence units)) amounted to 196.
Regarding `CC(C)CCNC(=O)CN(CCN1CCOCC1)C(=O)Cn1nnc(-c2ccc(F)cc2)n1`, the call in experiment [1], in experiment [4] and in experiment [6] was inactive. In addition, in experiment [2], the fluorescence, percent of control (lower = inhibition) amounted to 97.1%. Besides, the GTP binding, percent of control in experiment [3] was found to be 162%. Moreover, the GTP binding signal, raw median fluorescence (lower = inhibition) (MCF (arbitrary fluorescence units)) in experiment [5] was found to be 188.
Consider `Cc1ccc(CSc2ncccc2C(=O)O)cc1`, for which the call in experiment [1], in experiment [4] and in experiment [6] was inactive. In addition, in experiment [2], the fluorescence, percent of control (lower = inhibition) was 67.9%. In addition, the GTP binding, percent of control in experiment [3] amounted to 199%. The GTP binding signal, raw median fluorescence (lower = inhibition) (MCF (arbitrary fluorescence units)) in experiment [5] came out at 284.
`Cc1cc(C(F)F)n2nc(C(=O)Nc3ccc(S(=O)(=O)N4CCCCCC4)cc3)nc2n1`: the result in experiment [1], in experiment [4] and in experiment [6] was inactive. The fluorescence, percent of control (lower = inhibition) in experiment [2] is 36.8%. Also, the GTP binding, percent of control in experiment [3] came out at 82.1%. For the same compound, the GTP binding signal, raw median fluorescence (lower = inhibition) (MCF (arbitrary fluorescence units)) in experiment [5] came to 257.
Turning to `CCN(c1ccc(N=Cc2c(O)n(Cc3ccc(OC)cc3)c(=O)c3ccccc23)cc1)C(C)C`, the compound was classed as inactive in experiment [1], in experiment [4] and in experiment [6]. In experiment [2], the fluorescence, percent of control (lower = inhibition) amounted to 154%. The compound also showed a GTP binding, percent of control in experiment [3] of 196%. This compound registered a GTP binding signal, raw median fluorescence (lower = inhibition) (MCF (arbitrary fluorescence units)) in experiment [5] of 452.
As for `Cc1ccc(-c2ccc(/C=C(\C#N)C(=O)Nc3cc(C)nn3-c3ccccc3)o2)cc1`, the call in experiment [1], in experiment [4] and in experiment [6] was inactive. In addition, the fluorescence, percent of control (lower = inhibition) in experiment [2] was 226%. The compound further gave a GTP binding, percent of control in experiment [3] of 182%. This compound gave a GTP binding signal, raw median fluorescence (lower = inhibition) (MCF (arbitrary fluorescence units)) in experiment [5] of 498.
In the case of `O=c1nc2c(O)cccn2c2c1c(=O)[nH]c1ccccc12`, the compound was called inactive in experiment [1], in experiment [4] and in experiment [6]. Moreover, the fluorescence, percent of control (lower = inhibition) in experiment [2] is 33.4%. In addition, the GTP binding, percent of control in experiment [3] is 44.6%. This compound also displayed a GTP binding signal, raw median fluorescence (lower = inhibition) (MCF (arbitrary fluorescence units)) in experiment [5] of 93.
`CCN1/C(=C\C=C2\C(=O)N(c3ccccc3)C(=S)N2C)Sc2ccccc21`: the compound was called inactive in experiment [1], in experiment [4] and in experiment [6]. Moreover, the fluorescence, percent of control (lower = inhibition) in experiment [2] came to 35.1%. In experiment [3], the GTP binding, percent of control is 73.9%. In addition, in experiment [5], the GTP binding signal, raw median fluorescence (lower = inhibition) (MCF (arbitrary fluorescence units)) came out at 189.
`CC1=C(C#N)c2nc(N)c(C#N)c(C)c2/C1=C\c1ccc(-c2ccccc2C(=O)O)o1`: the result in experiment [1], in experiment [4] and in experiment [6] was inactive. Further, the fluorescence, percent of control (lower = inhibition) in experiment [2] was found to be 30.1%. Also, the GTP binding, percent of control in experiment [3] is 74.4%. In addition, the GTP binding signal, raw median fluorescence (lower = inhibition) (MCF (arbitrary fluorescence units)) in experiment [5] was determined as 159.
